Test results published in PubChem BioAssay (NCATS).
Records with an inconclusive call do not appear. Activity calls are given as the source filed them. Calls follow the shape of the dose curve; as a rule, active = well fitted cell-killing curve with a large enough effect; inconclusive = small, poorly fitted or top-dose-only effect, or effect the other way; inactive = no such curve, though single readings can be large or run the other way.

Tests used:
[1] = Quantitative High-Throughput drug screen in 47 multiple myeloma cell lines against the NCATS MIPE library collection: KMS28PE_JCRB cell viability assay (AID 1918983); also: nearly all actives have a fitted effect of over 35% in size; also: potency is read from the fitted curve at half-maximal effect
Method in brief: (§1)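 qHTS format: cells plated (500/well), pin-dosed with MIPE 4.0 compounds, kept 48 h at 37 °C. Readout was CellTiter-Glo luminescence, median RLU.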

[2] = Quantitative High-Throughput drug screen in 47 multiple myeloma cell lines against the NCATS MIPE library collection: XG1_PLB cell viability assay (AID 1919866); also: nearly all actives have a fitted effect of over 35% in size; also: potency is read from the fitted curve at half-maximal effect
Method in brief: as §1

[3] = Quantitative High-Throughput drug screen in 47 multiple myeloma cell lines against the NCATS MIPE library collection: OPM2_DSMZ cell viability assay (AID 1919872); also: nearly all actives have a fitted effect of over 30% in size; also: potency is read from the fitted curve at half-maximal effect
Method in brief: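 Inhibition of cell viability is measured here. Each line was plated at 500 cells per well, treated with MIPE 4.0 drugs, kept 48 hours at 37C, then assayed for ATP content by CellTiter-Glo luminescence.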

[4] = Quantitative High-Throughput drug screen in 47 multiple myeloma cell lines against the NCATS MIPE library collection: KMS28BM_JCRB cell viability assay (AID 1919874); also: nearly all actives have a fitted effect of over 35% in size; also: potency is read from the fitted curve at half-maximal effect
Method in brief: as §1

[5] = Quantitative High-Throughput drug screen in 47 multiple myeloma cell lines against the NCATS MIPE library collection: KMS34_JCRB cell viability assay (AID 1918985); also: nearly all actives have a fitted effect of over 40% in size; also: potency is read from the fitted curve at half-maximal effect
Method in brief: as §1

[6] = Quantitative High-Throughput drug screen in 47 multiple myeloma cell lines against the NCATS MIPE library collection: OCIMY7_PLB cell viability assay (AID 1918987); also: nearly all actives have a fitted effect of over 65% in size; also: potency is read from the fitted curve at half-maximal effect
Method in brief: as §1

[7] = Quantitative High-Throughput drug screen in 47 multiple myeloma cell lines against the NCATS MIPE library collection: PCM6_Riken cell viability assay (AID 1919870); also: nearly all actives have a fitted effect of over 30% in size; also: potency is read from the fitted curve at half-maximal effect
Method in brief: as §1

[8] = Quantitative High-Throughput drug screen in 47 multiple myeloma cell lines against the NCATS MIPE library collection: KMS11_JCRBsus cell viability assay (AID 1919873); also: nearly all actives have a fitted effect of over 50% in size; also: potency is read from the fitted curve at half-maximal effect
Method in brief: as §1

[9] = Quantitative High-Throughput drug screen in 47 multiple myeloma cell lines against the NCATS MIPE library collection: OCIMY5_PLB cell viability assay (AID 1918988); also: nearly all actives have a fitted effect of over 65% in size; also: potency is read from the fitted curve at half-maximal effect
Method in brief: as §1

[10] = Quantitative High-Throughput drug screen in 47 multiple myeloma cell lines against the NCATS MIPE library collection: OPM1_PLB cell viability assay (AID 1918989); also: nearly all actives have a fitted effect of over 40% in size; also: potency is read from the fitted curve at half-maximal effect
Method in brief: as §1

[11] = Quantitative High-Throughput drug screen in 47 multiple myeloma cell lines against the NCATS MIPE library collection: PE2_PLB cell viability assay (AID 1919869); also: nearly all actives have a fitted effect of over 35% in size; also: potency is read from the fitted curve at half-maximal effect
Method in brief: as §1

[12] = Quantitative High-Throughput drug screen in 47 multiple myeloma cell lines against the NCATS MIPE library collection: L363_DSMZ cell viability assay (AID 1918984); also: nearly all actives have a fitted effect of over 40% in size; also: potency is read from the fitted curve at half-maximal effect
Method in brief: as §1

[13] = Quantitative High-Throughput drug screen in 47 multiple myeloma cell lines against the NCATS MIPE library collection: SKMM1_PLB cell viability assay (AID 1919863); details: SKMM1 myeloma viability, CellTiter-Glo ATP, 48 h; viability: active compounds read low; also: nearly all actives have a fitted effect of over 35% in size; also: potency is read from the fitted curve at half-maximal effect; as to viability: series mostly up to about 46 µM
Method in brief: as §1

[14] = Quantitative High-Throughput drug screen in 47 multiple myeloma cell lines against the NCATS MIPE library collection: U266_ATCC cell viability assay (AID 1919864); also: nearly all actives have a fitted effect of over 35% in size; also: potency is read from the fitted curve at half-maximal effect
Method in brief: as §1

[15] = Quantitative High-Throughput drug screen in 47 multiple myeloma cell lines against the NCATS MIPE library collection: VP6_DJ cell viability assay (AID 1919867); also: nearly all actives have a fitted effect of over 40% in size; also: potency is read from the fitted curve at half-maximal effect
Method in brief: as §1

[16] = Quantitative High-Throughput drug screen in 47 multiple myeloma cell lines against the NCATS MIPE library collection: XG6_PLB cell viability assay (AID 1919865); also: nearly all actives have a fitted effect of over 40% in size; also: potency is read from the fitted curve at half-maximal effect
Method in brief: as §1

[17] = Quantitative High-Throughput drug screen in 47 multiple myeloma cell lines against the NCATS MIPE library collection: RPMI8226_ATCC cell viability assay (AID 1919871); also: nearly all actives have a fitted effect of over 30% in size; also: potency is read from the fitted curve at half-maximal effect
Method in brief: as §1

[18] = Quantitative High-Throughput drug screen in 47 multiple myeloma cell lines against the NCATS MIPE library collection: UTMC2_PLB cell viability assay (AID 1919868);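 also: 100% = DMSO-only wells and 0% = media-only wells without cells; nearly all actives have a fitted effect of over 55% in size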
Method in brief: as §1

O=C1CCc2ccc(OCCCCN3CCN(c4cccc(Cl)c4Cl)CC3)cc2N1
active: Potency [1] 18.7 µM | Potency [2] 23.5 µM
inactive: Potency [3] | Potency [4]

Cc1c(C(=O)NN2CCCCC2)nn(-c2ccc(Cl)cc2Cl)c1-c1ccc(Cl)cc1
active: Potency [6] 16.6 µM | Potency [2] 26.4 µM | Potency [7] 26.4 µM | Potency [8] 23.5 µM | Potency [4] 23.5 µM
inactive: Potency [5]

CCCOc1ccc2nc(NC(=O)OC)[nH]c2c1
inactive: Potency [2]
active: Potency [1] 0.0066 µM | Potency [5] 0.0059 µM | Potency [9] 0.0026 µM | Potency [10] 0.0187 µM | Potency [11] 0.0469 µM | Potency [3] 0.0105 µM

O=C(NOCC1CC1)c1ccc(F)c(F)c1Nc1ccc(I)cc1Cl
active: Potency [12] 18.7 µM | Potency [5] 23.5 µM | Potency [10] 18.7 µM | Potency [13] 20.9 µM | Potency [14] 23.5 µM | Potency [2] 11.8 µM | Potency [15] 4.69 µM | Potency [11] 6.62 µM | Potency [7] 14.8 µM | Potency [8] 20.9 µM | Potency [4] 26.4 µM

Cc1ccc(NC(=O)c2ccc(CN3CCN(C)CC3)cc2)cc1Nc1nccc(-c2cccnc2)n1
active: Potency [10] 23.5 µM | Potency [16] 33.2 µM | Potency [15] 23.5 µM | Potency [7] 18.7 µM
inactive: Potency [1] | Potency [17] | Potency [3] | Potency [4]

O=c1c(O)c(-c2ccc(O)cc2O)oc2cc(O)cc(O)c12
active: Potency [2] 0.833 µM
inactive: Potency [10] | viability [13] 122% | Potency [14] | Potency [7] | Potency [17] | Potency [3] | Potency [8] | Potency [4]

CCOC(=O)C1=C(O)C(=O)N(Cc2ccccc2)C1
inactive: Potency [1] | Potency [10] | viability [13] 107% | Potency [14] | Potency [16] | Potency [2] | Potency [11] | Potency [7] | Potency [3] | Potency [8] | Potency [4]

Cc1nc(Nc2ncc(C(=O)Nc3c(C)cccc3Cl)s2)cc(N2CCN(CCO)CC2)n1
active: Potency [12] 1.32 µM | Potency [5] 0.59 µM | Potency [9] 0.743 µM | Potency [14] 16.6 µM | Potency [16] 0.0332 µM | Potency [2] 16.6 µM | Potency [15] 0.0662 µM | Potency [11] 3.32 µM | Potency [7] 5.26 µM | Potency [8] 14.8 µM

Cc1cccc(CN2CCN(C(c3ccccc3)c3ccc(Cl)cc3)CC2)c1 (stereo not given)
active: Potency [6] 9.35 µM | Potency [9] 20.9 µM | Potency [10] 20.9 µM | Potency [16] 14.8 µM | Potency [7] 16.6 µM

Cc1ccc(Nc2nccc(N(C)c3ccc4c(C)n(C)nc4c3)n2)cc1S(N)(=O)=O
active: Potency [12] 11.8 µM | Potency [6] 18.7 µM | Potency [9] 16.6 µM | Potency [10] 14.8 µM | Potency [2] 9.35 µM | Potency [15] 16.6 µM | Potency [11] 16.6 µM | Potency [7] 4.69 µM | Potency [17] 14.8 µM
inactive: Potency [4]

CC(=O)NC[C@H]1CN(c2ccc(N3CCOCC3)c(F)c2)C(=O)O1
inactive: Potency [1] | Potency [5] | Potency [14] | Potency [16] | Potency [2] | Potency [15] | Potency [11] | Potency [7] | Potency [3] | Potency [4]

CC(C)Oc1ccc2c(=O)c(-c3ccccc3)coc2c1
inactive: Potency [5] | Potency [10] | viability [13] 100% | Potency [14] | Potency [16] | Potency [11] | Potency [7] | Potency [3] | Potency [8] | Potency [4]
active: Potency [1] 14.8 µM

CC(S)C(=O)NCC(=O)O (stereo not given)
inactive: Potency [1] | Potency [9] | Potency [16] | Potency [2] | Potency [11] | Potency [7] | Potency [17] | Potency [3] | Potency [8] | Potency [4]

CCOC(=O)C(C)Oc1cccc2c(=O)n(CC(=O)Nc3ccc4c(c3)OCCO4)ccc12 (stereo not given)
inactive: Potency [5] | Potency [6] | Potency [2] | Potency [11] | Potency [7] | Potency [8] | Potency [4]
active: Potency [12] 9.35 µM

O=c1c(O)c(-c2cc(O)c(O)c(O)c2)oc2cc(O)cc(O)c12
inactive: Potency [16] | Potency [2] | Potency [18] | Potency [7]
active: Potency [1] 23.5 µM | Potency [9] 23.5 µM | Potency [3] 26.4 µM

COC(=O)N[C@H](C(=O)N[C@@H](Cc1ccccc1)[C@@H](O)CN(Cc1ccc(-c2ccccn2)cc1)NC(=O)[C@@H](NC(=O)OC)C(C)(C)C)C(C)(C)C
inactive: Potency [12] | Potency [14] | Potency [16] | Potency [11] | Potency [17] | Potency [3]
active: Potency [5] 20.9 µM | Potency [15] 20.9 µM | Potency [7] 9.35 µM

OC(CN1CCN(c2cccc(Cl)c2)CC1)C(c1ccccc1)c1ccccc1 (stereo not given)
inactive: Potency [12] | Potency [11]
active: Potency [14] 10.5 µM

Clc1ccc(C(Cn2ccnc2)OCc2c(Cl)cccc2Cl)c(Cl)c1 (stereo not given)
active: Potency [12] 18.7 µM | Potency [6] 29.6 µM | Potency [13] 26.4 µM | Potency [2] 20.9 µM | Potency [15] 16.6 µM | Potency [7] 14.8 µM
